Laboratory results published in PubChem BioAssay AID1159580 (chemical genetic matrix, 2015).
About 2,000 (36%) of roughly 5,500 compounds were called active. Not shown: some 18% with an inconclusive outcome. No stated cut-off is given here; in the data, active means normalized growth mostly below about 0.91 (no sharp cut-off); inconclusive means no clear call, values can overlap the other calls; inactive means mostly above about 0.92. This is one part of the list.

Experiment: chemical genetic growth profiling, strain panel (AID 1159580);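 further: tested at 20 µM; growth read once vehicle control cultures reached saturation at 30 °C; 1 = growth at the plate median or of vehicle wells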
Details: growth OD

Measured: normalized growth

Nc1ccc(S(=O)(=O)Nc2nccs2)cc1
inactive: S. cerevisiae deletion strains, locus YJR075W, strain HOC1, stronger effect = lower value 1.01 | S. cerevisiae deletion strains, locus YKL009W, strain mrt4, stronger effect = lower value 0.999 | S. cerevisiae deletion strains, locus YKL068W, stronger effect = lower value 0.99 | S. cerevisiae deletion strains, locus YKL085W, strain MDH1 (second series), stronger effect = lower value 0.99 | S. cerevisiae deletion strains, locus YKL085W, strain MDH1, stronger effect = lower value 0.99 | S. cerevisiae deletion strains, locus YKL160W, strain elf1, stronger effect = lower value 1.02 | S. cerevisiae deletion strains, locus YKL190W, strain CNB1, stronger effect = lower value 1.01 | S. cerevisiae deletion strains, locus YKR001C, strain vps1, stronger effect = lower value 1.02 | S. cerevisiae deletion strains, locus YKR026C, strain gcn3, stronger effect = lower value 1.01 | S. cerevisiae deletion strains, locus YKR091W, strain srl3, stronger effect = lower value 1.01 | S. cerevisiae deletion strains, locus YLL001W, strain dnm1, stronger effect = lower value 1.02 | S. cerevisiae deletion strains, locus YLL026W, stronger effect = lower value 1.02 | S. cerevisiae deletion strains, locus YLL041C, strain sdh2, stronger effect = lower value 1.01 | S. cerevisiae deletion strains, locus YLR027C, strain aat2, stronger effect = lower value 1.02 | S. cerevisiae deletion strains, locus YLR039C, strain RIC1, stronger effect = lower value 1.04 | S. cerevisiae deletion strains, locus YLR058C, strain SHM2, stronger effect = lower value 1.01 | S. cerevisiae deletion strains, locus YLR102C, strain apc9, stronger effect = lower value 0.995 | S. cerevisiae deletion strains, locus YLR113W, strain HOG1, stronger effect = lower value 1.02 | S. cerevisiae deletion strains, locus YLR221C, strain rsa3, stronger effect = lower value 1 | S. cerevisiae deletion strains, locus YLR258W, strain gsy2, stronger effect = lower value 1.01 | S. cerevisiae deletion strains, locus YLR262C, strain YPT6 (second series), stronger effect = lower value 1.03 | S. cerevisiae deletion strains, locus YLR262C, strain YPT6, stronger effect = lower value 1.05 | S. cerevisiae deletion strains, locus YLR268W, strain sec22, stronger effect = lower value 0.948 | S. cerevisiae deletion strains, locus YLR320W, strain mms22, stronger effect = lower value 0.992 | S. cerevisiae deletion strains, locus YLR330W, strain CHS5, stronger effect = lower value 1.01 | S. cerevisiae deletion strains, locus YLR342W, strain FKS1 (second series), stronger effect = lower value 1.03 | S. cerevisiae deletion strains, locus YLR342W, strain FKS1, stronger effect = lower value 1.01 | S. cerevisiae deletion strains, locus YLR357W, strain rsc2, stronger effect = lower value 1.02 | S. cerevisiae deletion strains, locus YLR370C, strain arc18, stronger effect = lower value 1.02 | S. cerevisiae deletion strains, locus YLR371W, strain rom2, stronger effect = lower value 0.996 | S. cerevisiae deletion strains, locus YLR384C, strain iki3, stronger effect = lower value 1.02 | S. cerevisiae deletion strains, locus YLR418C, strain cdc73, stronger effect = lower value 0.997 | S. cerevisiae deletion strains, locus YML016C, strain PPZ1, stronger effect = lower value 1.01 | S. cerevisiae deletion strains, locus YML032C, strain rad52, stronger effect = lower value 0.98 | S. cerevisiae deletion strains, locus YML120C, strain ndi1, stronger effect = lower value 1.02 | S. cerevisiae deletion strains, locus YML124C, strain tub3, stronger effect = lower value 0.997 | S. cerevisiae deletion strains, locus YMR058W, strain fet3, stronger effect = lower value 1.02 | S. cerevisiae deletion strains, locus YMR078C, strain ctf18, stronger effect = lower value 0.994 | S. cerevisiae deletion strains, locus YMR125W, strain sto1, stronger effect = lower value 1 | S. cerevisiae deletion strains, locus YMR129W, stronger effect = lower value 1.01 | S. cerevisiae deletion strains, locus YMR205C, strain PFK2, stronger effect = lower value 1 | S. cerevisiae deletion strains, locus YMR223W, strain ubp8, stronger effect = lower value 1.01 | S. cerevisiae deletion strains, locus YMR231W, strain pep5, stronger effect = lower value 1.01 | S. cerevisiae deletion strains, locus YMR263W, strain SAP30, stronger effect = lower value 1.01 | S. cerevisiae deletion strains, locus YMR307W, strain GAS1, stronger effect = lower value 0.995 | S. cerevisiae deletion strains, locus YNL067W, strain RPL9B, stronger effect = lower value 1.02 | S. cerevisiae deletion strains, locus YNL071W, strain lat1, stronger effect = lower value 1.01 | S. cerevisiae deletion strains, locus YNL128W, strain TEP1, stronger effect = lower value 1.01 | S. cerevisiae deletion strains, locus YNL153C, strain GIM3, stronger effect = lower value 1 | S. cerevisiae deletion strains, locus YNL183C, strain NPR1, stronger effect = lower value 0.948 | S. cerevisiae deletion strains, locus YNL209W, strain ssb2, stronger effect = lower value 1.02 | S. cerevisiae deletion strains, locus YNL233W, strain BNI4, stronger effect = lower value 0.99 | S. cerevisiae deletion strains, locus YNL248C, strain rpa49, stronger effect = lower value 0.998 | S. cerevisiae deletion strains, locus YNL250W, strain rad50, stronger effect = lower value 0.989 | S. cerevisiae deletion strains, locus YNL271C, strain bni1, stronger effect = lower value 0.992 | S. cerevisiae deletion strains, locus YNL298W, strain CLA4, stronger effect = lower value 1 | S. cerevisiae deletion strains, locus YNL307C, strain MCK1, stronger effect = lower value 0.995 | S. cerevisiae deletion strains, locus YNL322C, strain KRE1 (second series), stronger effect = lower value 1.02 | S. cerevisiae deletion strains, locus YNL322C, strain KRE1, stronger effect = lower value 1.01 | S. cerevisiae deletion strains, locus YNR049C, strain mso1, stronger effect = lower value 1.01 | S. cerevisiae deletion strains, locus YNR052C, strain pop2, stronger effect = lower value 1 | S. cerevisiae deletion strains, locus YOL006C, strain TOP1, stronger effect = lower value 1.01 | S. cerevisiae deletion strains, locus YOL012C, strain htz1 1.03 | S. cerevisiae deletion strains, locus YOL147C, strain pex11, stronger effect = lower value 0.992 | S. cerevisiae deletion strains, locus YOR001W, strain rrp6, stronger effect = lower value 1.03 | S. cerevisiae deletion strains, locus YOR061W, strain CKA2, stronger effect = lower value 1.01 | S. cerevisiae deletion strains, locus YOR069W, strain VPS5, stronger effect = lower value 1.01 | S. cerevisiae deletion strains, locus YOR070C, strain gyp1, stronger effect = lower value 1 | S. cerevisiae deletion strains, locus YOR080W, strain dia2, stronger effect = lower value 1.01 | S. cerevisiae deletion strains, locus YOR083W, strain WHI5, stronger effect = lower value 0.98 | S. cerevisiae deletion strains, locus YOR106W, strain vam3, stronger effect = lower value 1.04 | S. cerevisiae deletion strains, locus YOR136W, strain idh2, stronger effect = lower value 0.993 | S. cerevisiae deletion strains, locus YOR144C, strain elg1, stronger effect = lower value 1 | S. cerevisiae deletion strains, locus YOR184W, strain ser1, stronger effect = lower value 1 | S. cerevisiae deletion strains, locus YOR231W, strain MKK1, stronger effect = lower value 1.05 | S. cerevisiae deletion strains, locus YOR265W, strain rbl2, stronger effect = lower value 1.02 | S. cerevisiae deletion strains, locus YOR270C, strain vph1, stronger effect = lower value 1.03 | S. cerevisiae deletion strains, locus YOR290C, strain snf2, stronger effect = lower value 0.997 | S. cerevisiae deletion strains, locus YOR316C, strain cot1, stronger effect = lower value 0.999 | S. cerevisiae deletion strains, locus YPL051W, strain arl3, stronger effect = lower value 1.02 | S. cerevisiae deletion strains, locus YPL055C, strain LGE1, stronger effect = lower value 1.02 | S. cerevisiae deletion strains, locus YPL078C, strain atp4, stronger effect = lower value 1.02 | S. cerevisiae deletion strains, locus YPL106C, strain sse1, stronger effect = lower value 1.03 | S. cerevisiae deletion strains, locus YPL240C, strain hsp82, stronger effect = lower value 1.03 | S. cerevisiae deletion strains, locus YPL241C, strain CIN2, stronger effect = lower value 1.01 | S. cerevisiae deletion strains, locus YPL256C, strain CLN2, stronger effect = lower value 1.02 | S. cerevisiae deletion strains, locus YPR119W, strain clb2, stronger effect = lower value 0.992 | S. cerevisiae deletion strains, locus YPR141C, strain kar3, stronger effect = lower value 0.996 | S. cerevisiae deletion strains, locus YPR163C, strain tif3, stronger effect = lower value 1 | S. cerevisiae deletion strains, locus YPR167C, strain met16, stronger effect = lower value 1 | S. cerevisiae deletion strains, strain wtn01, stronger effect = lower value 0.997 | S. cerevisiae strains, strain wild type, stronger effect = lower value 0.997
